Reference: PubChem BioAssay (NCATS)
Where “and” joins values, the source holds several entries; their conditions need not be identical. Identical values can stand only once. Inconclusive results are not listed. Entries that show only a call come without a potency. Calls of active or inactive are those of the source. Unless noted, calls come from the whole dose curve; as a rule, active = well fitted curve in either direction with a large enough effect (not every such curve was filed as active); inconclusive = small, poorly fitted or top-dose-only effect, or another doubt; inactive = flat fitted curve, though single readings scatter.

What was measured:
[1] = AP1 Signaling Pathway (AID 357);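 note: ME-180 reporter cells stimulated with EGF at its EC50 level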
Summary of the method: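 Read-out was the 460nm/530nm emission ratio (excitation 405nm) after CCF4 loading for 2.5 hours at room temperature. Cells carried an AP-1-driven beta-lactamase reporter, were stimulated with EC50 EGF plus compound for 5 hours, and AC50 values came from titrations.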

[2] = target: Cytochrome P450 1A2 (Homo sapiens) (UniProt P05177); experiment: p450-cyp1a2 (AID 410; calls by dose curve; note: potency is the fitted concentration of half-maximal effect)
Summary of the method: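 Luminescent readout of luciferin formed from Luciferin-ME by human CYP1A2; data normalized against complete inhibition by 57 uM furafylline. Enzyme 20nM, substrate 100uM at Km, 100mM KPO4 buffer, 60 min reaction at room temperature.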

[3] = NFAT Signaling Pathway (AID 444); conditions: Jurkat NFAT-bla M1, carbachol, beta-lactamase ratio, 5 h; at 17.2 µM (top of the series);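 note: carbachol stimulus at about its EC50 of 1 µM final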
Summary of the method: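 Read-out: CCF4 FRET ratio (460 nm/530 nm) after 1 h RT dye loading, used for %activity and AC50 from titration series. Cells: Jurkat NFAT-β-lactamase/M1 line, treated with compound plus 1 uM carbachol for 5 h, 37 °C.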

[4] = Stat Signaling Pathway (AID 446);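 note: ME-180 cervical cancer cells given 40 pM IL-6 alongside compound; SIE-controlled beta-lactamase reporter measured as 460/530 nm FRET emission ratio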
Summary of the method: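 ME-180 SIE-bla cells; overnight plating; cpd + IL-6 40 pM, 5 h, 37 C; LiveBLAzer 2.5 h RT; 460/530 nm emission ratio. Normalized to 300 pM IL-6 and 125 nM JAK inhibitor controls.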

[5] = target: Glucocorticoid receptor (Homo sapiens) (UniProt P04150); experiment: GR-GFP Redistribution (AID 450;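 active = compounds whose dose series gives a full or clear partial fitted curve of increased nuclear translocation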; note: potency is the fitted concentration of half-maximal effect); conditions: U2OS GR-GFP nuclear translocation, laser cytometry, 2 h
[6] = target: Glucocorticoid receptor (Homo sapiens) (UniProt P04150); experiment: GR-EFC Redistribution (AID 451; calls by dose curve; note: potency is the fitted concentration of half-maximal effect); conditions: CHO-K1 GR-EFC translocation, beta-gal luminescence, 2 h
Summary of the method: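 Translocation of GR-ED fusion to nuclear EA restores b-gal, read by luminescence after 1 h room-temperature detection. Engineered CHO-K1 biosensor cells, 1,000/well, exposed 2 h at 37 C to titrations up to 46 uM final.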

[7] = target: 3',5'-cyclic-AMP phosphodiesterase 4B (Homo sapiens) (UniProt Q07343); experiment: qHTS Assay for Inhibitors of PDE-IV (AID 607; active = well fitted activation curve with a large enough effect in the main read-out, with a control signal flat, not every such curve was filed as active)
Summary of the method: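 ACTOne HEK293 cells carry a modified cAMP-gated CNG channel and express endogenous PDE4; plated 1000 cells/well, compounds up to 22.9 uM final. Membrane-potential dye fluorescence (ex 535/em 590) was read; parental cells received 10 uM forskolin + 100 uM RO 20-1724.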

[8] = qHTS Assay for Lipid Storage Modulators (AID 1519; calls by dose curve); conditions: Drosophila S3 cells, BODIPY lipid droplet/cell ratio, laser cytometry, cells loaded with oleic acid; for activity change, negative = inhibition: at 25.7 µM (top of the series)
Summary of the method: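 Cells seeded at 5,000 per well were treated with compounds over a concentration series and loaded with oleic acid (400 uM, as added). Lipid droplet fluorescence (488 nm excitation, 500-530 nm channel) was read by laser-scanning cytometry and normalized to 20 uM Triacsin C.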

[9] = target: Ubiquitin carboxyl-terminal hydrolase 1 (Homo sapiens) (UniProt O94782); experiment: Inhibitors of USP1/UAF1: Pilot qHTS (AID 504865; active = well fitted curve in the direction sought with a large enough effect; an effect the other way counts as inactive or inconclusive; note: nearly all actives have a fitted effect of over 35% in size; note: potency is the fitted concentration of half-maximal effect;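 for activity change, negative = inhibition: rhodamine fluorescence freed from ubiquitin-rhodamine substrate followed over time; top concentration of the series differs between compounds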)
Summary of the method: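 USP1/UAF1 complex at 1 nM preincubated 15 min at room temperature with compound, then Ub-Rho substrate added at 150 nM final. Fluorescence (480/540 nm) read kinetically in 50 mM HEPES pH 7.8, 0.5 mM EDTA, 1 mM TCEP, 0.1 mg/ml BSA, 0.01% Tween-20.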

[10] = target: Mitogen-activated protein kinase 10 (Mus musculus) (UniProt Q61831); experiment: JNK3 AlphaScreen Assay (AID 530);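 note: kinase came from lysate of stimulated human HepG2 cells; signal reports phosphorylation of biotinylated GST-cJun 1-79 at Ser73 with 10 µM ATP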
Summary of the method: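 Compound titrations were preincubated 15 minutes at room temperature with substrate, antibody and pre-activated JNK3-containing HepG2 lysate. Reactions were started with 10 uM ATP and stopped with EDTA-containing bead buffer for AlphaScreen detection.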

[11] = target: Cytochrome P450 3A4 (Homo sapiens) (UniProt P08684); experiment: qHTS Assay for Activators of Cytochrome P450 3A4 (AID 885; active = well fitted curve in the direction sought with a large enough effect; an effect the other way counts as inactive or inconclusive; note: nearly all actives have a fitted effect of over 65% in size)
Summary of the method: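 20nM CYP3A4 + 25uM Luciferin-PPXE (=KM), 200mM KPO4; cpd 10 min RT; NADPH regen, 60 min RT; stop w/ detection buffer, 20 min; luminescence. Normalized to 57 uM ketoconazole.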

[12] = target: ATP-dependent 6-phosphofructokinase (Trypanosoma brucei brucei) (UniProt O15648); experiment: qHTS Assay to Find Inhibitors of T. brucei phosphofructokinase: hit validation (AID 492961; active = well fitted curve in the direction sought with a large enough effect; an effect the other way counts as inactive or inconclusive;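 note: luminescence reports ADP formed as PFK phosphorylates fructose-6-phosphate with ATP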)
Summary of the method: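 In this biochemical qHTS validation, titrated compounds were tested against 1.25 nM PFK with 0.1 mM ATP and 0.5 mM F6P. Percent activity came from controls lacking or containing enzyme.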

[13] = target: Luciferin 4-monooxygenase (Photinus pyralis) (UniProt P08659); experiment: Biochemical firefly luciferase enzyme assay for NPC (AID 624030; active = well fitted curve in the direction sought with a large enough effect; an effect the other way counts as inactive or inconclusive;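 note: purified P. pyralis luciferase at 10 nM with luciferin and ATP substrate; nearly all actives have a fitted effect of over 70% in size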)
Summary of the method: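 Direct inhibition of firefly luciferase enzyme (10 nM final, 50 mM Tris Acetate) assessed by luminescence within 5 minutes. Percent activity scaled between DMSO and PTC124 positive control, with concentration-effect curves classified by fit quality and response.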

[14] = S16 Schwann cell PMP22 intronic element firefly luciferase assay (AID 624032; active = well fitted curve in the direction sought with a large enough effect; an effect the other way counts as inactive or inconclusive; note: nearly all actives have a fitted effect of over 30% in size)
Summary of the method: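 Luciferase reporter of PMP22 intronic-element expression in stably transfected S16 rat Schwann cells, read by ONE-Glo luminescence after 24 h compound exposure at 37 C. Activity scaled between DMSO (0%) and positive-control PTC124; concentration-effect curves quality-classified.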

[15] = qHTS profiling for inhibitors of Plasmodium falciparum proliferation (AID 504749; active = well fitted curve in the direction sought with a large enough effect; an effect the other way counts as inactive or inconclusive; note: nearly all actives have a fitted effect of over 60% in size); conditions: P. falciparum in erythrocytes, SYBR Green DNA, 72 h; at 12.8 µM (top of the series); parasite line A
Summary of the method: (§1)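 Infected RBCs, 0.3% parasitemia/2.5% Hct final; cpd 72 h, 37 C, 5% CO2; lysis buffer with saponin/triton/SYBR Green I, o/n RT dark; FI 485/535; norm. to artemisinin (0.29 uM) and DMSO.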

C2A = experiment: as above; conditions: P. falciparum in erythrocytes, SYBR Green DNA, 72 h; series mostly up to 28.7 µM
Summary of the method: as §1

CP262 = experiment: as above; conditions: P. falciparum in erythrocytes, SYBR Green DNA, 72 h; series mostly up to 28.7 µM
Summary of the method: as §1

FAB9 = experiment: as above; conditions: P. falciparum in erythrocytes, SYBR Green DNA, 72 h; series mostly up to 28.7 µM
Summary of the method: as §1

[16] = measured here: cell count channel max response
[17] = measured here: lipid channel max response

Chain of Ubiquitin carboxyl-terminal hydrolase 1 (Homo sapiens) (O94782 whole entry, looked up): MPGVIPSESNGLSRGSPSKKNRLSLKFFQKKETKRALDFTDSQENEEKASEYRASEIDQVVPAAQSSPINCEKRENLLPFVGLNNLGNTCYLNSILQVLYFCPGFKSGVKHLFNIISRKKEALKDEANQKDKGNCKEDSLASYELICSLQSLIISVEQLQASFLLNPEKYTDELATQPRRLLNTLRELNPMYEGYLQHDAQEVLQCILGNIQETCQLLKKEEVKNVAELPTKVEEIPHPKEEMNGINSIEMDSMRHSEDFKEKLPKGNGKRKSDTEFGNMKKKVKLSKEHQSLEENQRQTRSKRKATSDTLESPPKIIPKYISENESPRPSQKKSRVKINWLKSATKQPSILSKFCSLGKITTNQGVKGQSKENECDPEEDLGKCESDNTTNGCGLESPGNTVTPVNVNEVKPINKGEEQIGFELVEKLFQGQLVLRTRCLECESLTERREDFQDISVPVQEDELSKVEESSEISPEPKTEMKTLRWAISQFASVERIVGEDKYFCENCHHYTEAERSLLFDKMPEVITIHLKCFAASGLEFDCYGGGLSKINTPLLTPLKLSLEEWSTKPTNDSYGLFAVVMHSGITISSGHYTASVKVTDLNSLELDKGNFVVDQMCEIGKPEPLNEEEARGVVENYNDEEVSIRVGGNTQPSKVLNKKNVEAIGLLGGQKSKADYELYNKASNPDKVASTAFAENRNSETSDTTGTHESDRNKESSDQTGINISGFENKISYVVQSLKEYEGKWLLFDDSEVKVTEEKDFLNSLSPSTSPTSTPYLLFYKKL
Chain of Cytochrome P450 1A2 (Homo sapiens) (P05177 whole entry, looked up): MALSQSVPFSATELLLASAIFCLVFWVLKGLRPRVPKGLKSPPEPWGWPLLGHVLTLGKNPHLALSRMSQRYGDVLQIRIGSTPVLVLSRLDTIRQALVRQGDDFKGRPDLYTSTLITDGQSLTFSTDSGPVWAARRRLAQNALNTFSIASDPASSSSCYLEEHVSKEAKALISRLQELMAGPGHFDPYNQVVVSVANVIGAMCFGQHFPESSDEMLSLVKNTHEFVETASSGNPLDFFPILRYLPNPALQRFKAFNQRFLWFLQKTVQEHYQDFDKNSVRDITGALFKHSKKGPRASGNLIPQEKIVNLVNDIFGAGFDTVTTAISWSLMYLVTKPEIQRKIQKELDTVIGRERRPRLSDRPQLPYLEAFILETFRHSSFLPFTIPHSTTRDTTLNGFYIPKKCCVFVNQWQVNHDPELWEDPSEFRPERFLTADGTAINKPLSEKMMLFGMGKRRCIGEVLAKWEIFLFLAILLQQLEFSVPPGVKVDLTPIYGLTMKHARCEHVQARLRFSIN
Chain of Glucocorticoid receptor (Homo sapiens) (P04150 whole entry, looked up, the tested form may be a part): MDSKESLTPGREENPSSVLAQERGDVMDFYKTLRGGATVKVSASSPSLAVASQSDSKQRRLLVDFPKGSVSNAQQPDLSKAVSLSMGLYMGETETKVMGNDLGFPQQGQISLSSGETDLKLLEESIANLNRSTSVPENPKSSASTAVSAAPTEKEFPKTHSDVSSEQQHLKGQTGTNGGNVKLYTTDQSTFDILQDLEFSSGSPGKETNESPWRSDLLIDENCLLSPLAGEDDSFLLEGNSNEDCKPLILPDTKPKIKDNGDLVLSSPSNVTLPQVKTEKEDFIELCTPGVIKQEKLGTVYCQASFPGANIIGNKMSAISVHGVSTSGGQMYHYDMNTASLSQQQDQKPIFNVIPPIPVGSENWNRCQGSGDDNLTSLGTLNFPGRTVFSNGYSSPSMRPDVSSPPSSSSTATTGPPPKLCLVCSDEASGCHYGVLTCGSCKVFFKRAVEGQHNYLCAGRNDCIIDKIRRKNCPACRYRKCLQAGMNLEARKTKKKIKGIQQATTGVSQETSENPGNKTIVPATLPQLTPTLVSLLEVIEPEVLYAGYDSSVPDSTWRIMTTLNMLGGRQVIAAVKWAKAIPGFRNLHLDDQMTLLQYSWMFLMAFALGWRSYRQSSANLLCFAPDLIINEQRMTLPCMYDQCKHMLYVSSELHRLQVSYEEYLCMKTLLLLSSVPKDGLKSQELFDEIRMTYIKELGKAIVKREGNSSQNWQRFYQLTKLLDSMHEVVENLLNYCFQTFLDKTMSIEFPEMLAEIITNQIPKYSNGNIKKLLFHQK
Chain of Cytochrome P450 3A4 (Homo sapiens) (P08684 whole entry, looked up): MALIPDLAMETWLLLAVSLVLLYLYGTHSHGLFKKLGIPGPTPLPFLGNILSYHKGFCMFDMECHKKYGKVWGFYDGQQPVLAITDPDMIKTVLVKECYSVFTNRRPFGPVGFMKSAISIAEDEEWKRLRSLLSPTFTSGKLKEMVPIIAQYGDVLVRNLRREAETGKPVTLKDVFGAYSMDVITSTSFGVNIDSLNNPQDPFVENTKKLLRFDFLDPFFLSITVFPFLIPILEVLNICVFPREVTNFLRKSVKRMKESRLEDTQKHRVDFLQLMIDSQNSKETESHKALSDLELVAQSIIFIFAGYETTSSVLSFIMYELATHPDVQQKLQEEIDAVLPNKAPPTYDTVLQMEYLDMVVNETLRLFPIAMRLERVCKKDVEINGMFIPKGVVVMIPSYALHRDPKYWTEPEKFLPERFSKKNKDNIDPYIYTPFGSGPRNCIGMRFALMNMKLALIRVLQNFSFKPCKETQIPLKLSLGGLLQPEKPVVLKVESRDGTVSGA
Chain of 3',5'-cyclic-AMP phosphodiesterase 4B (Homo sapiens) (Q07343 whole entry, looked up): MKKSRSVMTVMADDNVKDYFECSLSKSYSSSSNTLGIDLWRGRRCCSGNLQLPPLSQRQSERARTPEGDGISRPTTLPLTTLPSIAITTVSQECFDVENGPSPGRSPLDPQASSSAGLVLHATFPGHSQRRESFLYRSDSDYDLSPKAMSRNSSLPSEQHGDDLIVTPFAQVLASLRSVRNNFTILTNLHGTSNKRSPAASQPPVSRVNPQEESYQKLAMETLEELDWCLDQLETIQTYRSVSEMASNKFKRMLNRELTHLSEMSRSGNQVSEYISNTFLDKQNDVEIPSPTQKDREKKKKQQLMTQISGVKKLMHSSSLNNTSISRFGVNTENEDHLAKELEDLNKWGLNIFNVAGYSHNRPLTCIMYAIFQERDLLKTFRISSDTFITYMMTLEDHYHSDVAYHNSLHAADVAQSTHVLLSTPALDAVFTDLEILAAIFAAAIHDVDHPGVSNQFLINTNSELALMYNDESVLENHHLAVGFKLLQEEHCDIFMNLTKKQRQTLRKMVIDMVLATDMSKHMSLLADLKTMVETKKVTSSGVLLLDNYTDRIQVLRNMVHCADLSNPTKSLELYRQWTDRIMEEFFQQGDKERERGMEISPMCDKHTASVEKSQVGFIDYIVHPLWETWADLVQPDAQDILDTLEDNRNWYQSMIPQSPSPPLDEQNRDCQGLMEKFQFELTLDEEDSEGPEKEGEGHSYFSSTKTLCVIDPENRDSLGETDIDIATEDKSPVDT
Chain of ATP-dependent 6-phosphofructokinase (Trypanosoma brucei brucei) (O15648 whole entry, looked up): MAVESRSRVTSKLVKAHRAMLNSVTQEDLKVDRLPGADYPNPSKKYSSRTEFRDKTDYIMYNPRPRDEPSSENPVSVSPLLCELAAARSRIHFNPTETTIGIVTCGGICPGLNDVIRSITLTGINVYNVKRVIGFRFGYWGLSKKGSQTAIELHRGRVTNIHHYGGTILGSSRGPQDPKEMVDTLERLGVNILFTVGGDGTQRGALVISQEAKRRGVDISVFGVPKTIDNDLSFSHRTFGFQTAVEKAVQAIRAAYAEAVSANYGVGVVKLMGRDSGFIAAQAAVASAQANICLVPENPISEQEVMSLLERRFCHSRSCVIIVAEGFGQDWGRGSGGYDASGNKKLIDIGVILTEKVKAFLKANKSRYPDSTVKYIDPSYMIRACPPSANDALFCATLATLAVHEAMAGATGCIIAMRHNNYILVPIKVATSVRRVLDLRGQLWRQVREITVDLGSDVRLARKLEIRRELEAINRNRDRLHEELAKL
Chain of Luciferin 4-monooxygenase (Photinus pyralis) (P08659 whole entry, looked up): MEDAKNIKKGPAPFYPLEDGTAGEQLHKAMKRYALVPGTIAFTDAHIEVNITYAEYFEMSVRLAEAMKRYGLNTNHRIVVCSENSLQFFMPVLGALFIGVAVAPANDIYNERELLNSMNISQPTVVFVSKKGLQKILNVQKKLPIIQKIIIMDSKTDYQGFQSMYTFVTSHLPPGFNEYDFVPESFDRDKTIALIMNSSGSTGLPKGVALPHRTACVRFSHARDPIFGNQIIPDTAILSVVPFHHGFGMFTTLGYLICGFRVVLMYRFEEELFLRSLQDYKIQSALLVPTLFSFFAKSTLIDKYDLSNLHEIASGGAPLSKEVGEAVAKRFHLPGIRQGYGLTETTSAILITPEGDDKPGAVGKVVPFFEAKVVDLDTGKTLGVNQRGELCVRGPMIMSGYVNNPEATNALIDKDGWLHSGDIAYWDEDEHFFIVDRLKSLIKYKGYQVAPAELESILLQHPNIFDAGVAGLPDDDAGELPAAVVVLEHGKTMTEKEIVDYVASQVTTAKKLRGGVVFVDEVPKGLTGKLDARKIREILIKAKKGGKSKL

| Compound | outcome [1] | Potency [2] | activity change, negative = inhibition [3] | outcome [4] | Potency [5] | Potency [6] | Potency [7] | activity change, negative = inhibition [8] | max response [8, 16] | max response [8, 17] | Potency [9] | outcome [10] | Potency [11] | Potency [12] | Potency [13] | Potency [14] | activity, negative = inhibition [15] | Potency (C2A) | Potency (CP262) | Potency (FAB9) |
| --- | --- | --- | --- | --- | --- | --- | --- | --- | --- | --- | --- | --- | --- | --- | --- | --- | --- | --- | --- | --- |
| O=[N+]([O-])O[C@H]1CO[C@H]2[C@H]1OC[C@@H]2O[N+](=O)[O-] | inactive | inactive | -5.68% (inactive) | inactive | > 20.6 µM (inactive) | > 20.6 µM (inactive) | inactive | -2.81% (inactive) | -2.42% | -3.6% |  |  |  |  |  |  |  |  |  |  |
| COC1=C[C@H]2C3=C([C@H]2C1=O)[C@H](NC(C)=O)CCc1cc(OC)c(OC)c(OC)c13 | inactive | inactive | -4.77% (inactive) | inactive | > 20.6 µM (inactive) | > 20.6 µM (inactive) | inactive | 0.263% (inactive) | 1.69% | 2.18% | inactive |  |  |  |  |  |  |  |  |  |
| CCN1C[C@]2(C)CC[C@H](OC)[C@@]34[C@@H]2[C@H](OC(C)=O)[C@]2(OCO[C@@]25C[C@@H](OC)[C@@H]2C[C@@]3(O)[C@H]5[C@@H]2OC)[C@H]14 | inactive | inactive | -4.41% (inactive) | inactive | > 20.6 µM (inactive) | > 20.6 µM (inactive) | inactive | -1.59% (inactive) | -0.005% | 0.99% | inactive | inactive | inactive |  |  |  |  |  |  |  |
| COc1ccc(C[C@H]2c3cc(OC)c(OC)cc3CCN2C)cc1OC | inactive | inactive | -1.22% (inactive) | inactive | > 20.6 µM (inactive) and > 46 µM (inactive) | > 20.6 µM (inactive) and > 46 µM (inactive) | inactive | 1.88% (inactive) | 10% | 12.8% |  |  |  |  |  |  |  |  |  |  |
| C/C=C1\C[N@@+]2(C)CC[C@@]34C(=C(C=O)[C@H]1C[C@H]32)Nc1ccccc14 | inactive | inactive | -3.46% (inactive) | inactive | > 20.6 µM (inactive) | > 20.6 µM (inactive) |  | -2.98% (inactive) | -3.08% | -5.51% | inactive | inactive | inactive |  |  |  |  |  |  |  |
| C=C[C@H]1CN2CC[C@@H]1C[C@H]2[C@@H](O)c1ccnc2ccccc12 | inactive | inactive | -25.9% (inactive) | inactive | > 20.6 µM (inactive) | > 20.6 µM (inactive) | inactive | -1.72% (inactive) and -4.09% (inactive) | 9.79% and -10.1% | 6.74% and -12.1% | inactive | inactive |  |  |  |  |  |  |  |  |
| CCN1C[C@@]2(COC)[C@H]3[C@@H](OC)[C@H]4C1[C@@]3([C@H](OC)C[C@@H]2O)[C@H]1C[C@@]2(O)[C@@H](OC(=O)c3ccccc3)[C@@H]1[C@@]4(OC(C)=O)[C@H](O)[C@@H]2OC | inactive | inactive | -22.7% (inactive) | inactive |  |  | inactive | -1.64% (inactive) | -0.297% | -0.649% | inactive | inactive |  |  |  |  |  |  |  |  |
| CC(C)C[C@H]1C(=O)N2CCC[C@@H]2[C@@]2(O)O[C@](NC(=O)[C@@H]3C=C4c5cccc6[nH]cc(c56)C[C@@H]4N(C)C3)(C(C)C)C(=O)N12 | inactive | 12.6 µM (active) | -19.6% (inactive) | inactive | > 20.6 µM (inactive) | > 20.6 µM (inactive) |  | 1.16% (inactive) | -5.41% | -4.79% | 14.1 µM (active) | inactive | inactive |  |  |  |  |  |  |  |
| CN1[C@H]2CC(=O)C[C@@H]1[C@@H](O)C2 | inactive | inactive | -9.47% (inactive) | inactive | > 20.6 µM (inactive) | > 20.6 µM (inactive) | inactive | -5.66% (inactive) | -20.9% | -23.7% |  | inactive |  |  |  |  |  |  |  |  |
| CN1CC[C@]2(C)c3cc(O)ccc3N(C)[C@@H]12 | inactive | 15.8 µM (active) and 31.6 µM (active) |  | inactive | > 46 µM (inactive) and > 20.6 µM (inactive) | > 46 µM (inactive) and > 20.6 µM (inactive) | inactive | -1.57% (inactive) | -15.4% | -17.5% | 2.82 µM (active) | inactive | inactive |  |  |  |  |  |  |  |
| CC[C@]1(c2cccc(O)c2)CCCCN(C)C1 | inactive | inactive |  | inactive | > 20.6 µM (inactive) | > 20.6 µM (inactive) | inactive | -0.585% (inactive) | -13.2% | -11.2% | inactive | inactive |  | inactive | inactive | inactive | -7.81% (inactive) | inactive | inactive | inactive |
| C=C[C@]12CN(C)[C@H]3C1[C@@]1(C(=O)Nc4ccccc41)[C@H]1C[C@H]2[C@H]3CO1 | inactive | inactive |  | inactive | > 20.6 µM (inactive) | > 20.6 µM (inactive) | inactive | -5.3% (inactive) | -11.8% | -17.8% | inactive | inactive |  |  |  |  |  |  |  |  |
| CCN(CC)C(=O)N[C@@H]1C[C@H]2c3cccc4[nH]cc(c34)C[C@@H]2N(C)C1 | inactive | inactive | 3.13% (inactive) and -9.31% (inactive) | inactive |  |  | inactive | 2.1% (inactive) and 1.29% (inactive) | -3.13% and -3.55% | -0.685% and -2.23% | inactive | inactive | inactive |  |  |  |  |  |  |  |
| CCN1C[C@@]2(COC)CC[C@H](OC)[C@]34[C@@H]1[C@]1(OCO[C@@]15C[C@@H](OC)C1C[C@H]3[C@H]5[C@@H]1OC)[C@H](O)[C@@H]24 | inactive | inactive | -1.05% (inactive) | inactive | > 20.6 µM (inactive) | > 20.6 µM (inactive) | inactive | -0.879% (inactive) | -14.7% | -15% | inactive | inactive |  |  |  |  |  |  |  |  |
